Reference: PubChem BioAssay (NCI)
“And” between values parts separate entries of the source, which are not always exact repeats. Equal entries are not always repeated. This is part of a sample that, as a whole, favours compounds with a hit. Of some 79,000 tested, about 15% had one in any assay. Where a structure was tested more than once in an assay, its records may differ in their call. The source made the active and inactive calls. Rule as the data show it: active = growth inhibition above about 70%; inactive = the rest.

Key:
[1] = NCI Yeast Anticancer Drug Screen. Data for the rad50 strain (AID 155);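 also: 0% = growth of vehicle-only cultures of the same strain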; settings: S. cerevisiae rad50 strain growth inhibition, stronger effect = higher value
Procedure, shortened: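 Cells are treated with compound, grown, and their growth is then scored against vehicle-only cultures of the same repair-deficient yeast strain.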

[2] = NCI Yeast Anticancer Drug Screen. Data for the mec2-1 strain (AID 157); settings: S. cerevisiae mec2-1 strain, stronger effect = higher value
Procedure, shortened: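 Each compound was tested on mec2-1 yeast, a strain altered in DNA damage repair or cell cycle control. Growth inhibition is reported relative to vehicle.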

[3] = NCI Yeast Anticancer Drug Screen. Data for the sgs1 mgt1 strain (AID 161);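 also: 0% = growth of cultures given vehicle only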; settings: S. cerevisiae sgs1 mgt1 strain, stronger effect = higher value
Procedure, shortened: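 Genetically altered yeast, compound exposure, growth inhibition relative to vehicle.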

[4] = NCI Yeast Anticancer Drug Screen. Data for the cln2 rad14 strain (AID 165);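 also: 0% = growth equal to vehicle treated cultures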; settings: S. cerevisiae cln2 rad14 strain, stronger effect = higher value
Procedure, shortened: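 Test compounds were added to cln2 rad14 yeast cultures; inhibition of growth was then determined by comparison with vehicle treatment.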

[5] = NCI Yeast Anticancer Drug Screen. Data for the bub3 strain (AID 167); settings: S. cerevisiae bub3 mutant strain, stronger effect = higher value
Procedure, shortened: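 Part of a panel of yeast mutants defective in DNA damage repair or cell cycle regulation. Each strain is grown with compound, and inhibition is calculated relative to solvent-treated cultures.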

[6] = NCI Yeast Anticancer Drug Screen. Data for the mlh1 rad18 strain (AID 175); settings: S. cerevisiae mlh1 rad18 strain growth inhibition, stronger effect = higher value
Procedure, shortened: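 Inhibition values reflect reduced growth of mutant yeast versus vehicle-treated controls following compound exposure; the mutations affect DNA damage repair.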

[7] = at 5.0 µM (retest, dose inferred, filed as 0.5)
[8] = at 50.0 µM (retest, dose inferred, filed as 5.0)

Row | Compound | growth inhibition [1, 7] | growth inhibition [1, 8] | growth inhibition ([1]; at 50.0 µM) | growth inhibition [2, 7] | growth inhibition [2, 8] | growth inhibition ([2]; at 50.0 µM) | growth inhibition [3, 7] | growth inhibition [3, 8] | growth inhibition ([3]; at 50.0 µM) | growth inhibition [4, 7] | growth inhibition [4, 8] | growth inhibition ([4]; at 50.0 µM) | growth inhibition [5, 7] | growth inhibition [5, 8] | growth inhibition ([5]; at 50.0 µM) | growth inhibition [6, 7] | growth inhibition [6, 8] | growth inhibition ([6]; at 50.0 µM)
1 | CC(=O)[CH-]C(=O)c1ccccc1.CC(=O)[CH-]C(=O)c1ccccc1.C[C@]12CCC(=O)C=C1CC[C@@H]1C2CC[C@@]2(C)C1CC[C@@H]2[O-].C[C@]12CCC(=O)C=C1CC[C@@H]1C2CC[C@@]2(C)C1CC[C@@H]2[O-].Cl.[Ti+4] (some centres undefined) | 41% (inactive) | 78% (active) | 76.8% (active) | 35% (inactive) | 84% (active) | 70.8% (active) | 39% (inactive) | 85% (active) | 78.8% (active) | 26% (inactive) | 48% (inactive) | 50.9% (inactive) | 37% (inactive) | 86% (active) | 76.5% (active) | 47% (inactive) | 84% (active) | 73.2% (active)
2 | CN1CCN(c2ccc([N+](=O)[O-])c3no[n+]([O-])c23)CC1 | 96% (active) and 97% (active) | 99% (active) | 99.2% (active) and 89.8% (active) | 52% (inactive) and 81% (active) | 99% (active) | 97.5% (active) and 93% (active) | 82% (active) and 93% (active) | 99% (active) | 98.8% (active) and 91.3% (active) | 72% (active) and 46% (inactive) | 97% (active) and 98% (active) | 92.7% (active) and 84.6% (active) | 45% (inactive) and 65% (inactive) | 99% (active) and 97% (active) | 98.2% (active) and 91.5% (active) | 94% (active) and 97% (active) | 99% (active) | 94.2% (active) and 90.2% (active)
3 | [Au+].c1c[n-]cn1.c1ccc([PH+](c2ccccc2)c2ccccc2)cc1 | 99% (active) | 98% (active) | 97.9% (active) | 99% (active) | 98% (active) | 98% (active) | 99% (active) | 98% (active) | 96.2% (active) | 98% (active) | 97% (active) | 93.6% (active) | 98% (active) | 98% (active) | 97.2% (active) | 99% (active) | 98% (active) | 97.7% (active)
4 | [CH3][Sn]([Br])([Br])[CH2]CCCBr | 22% (inactive) | 95% (active) | 89.7% (active) | 10% (inactive) | 94% (active) | 93.4% (active) | 23% (inactive) | 97% (active) | 73.2% (active) | 7% (inactive) | 93% (active) | 86.1% (active) | 13% (inactive) | 93% (active) | 90.7% (active) | 27% (inactive) | 86% (active) | 85.1% (active)
5 | Cc1ccc(C(=O)CCl)o1 | -114% (inactive) | 97% (active) | 98.7% (active) | -29% (inactive) | 98% (active) | 99.7% (active) | -46% (inactive) | 94% (active) | 76% (active) | -54% (inactive) | 77% (active) | 71.4% (active) | -34% (inactive) | 98% (active) | 99.2% (active) | -96% (inactive) | 95% (active) | 98.5% (active)
6 | COc1cc(C=Nc2ccc(-c3csc(COc4ccccc4)n3)cc2)ccc1N(CCCl)CCCl | 12% (inactive) | 88% (active) | 89.7% (active) | 11% (inactive) | 92% (active) | 88.1% (active) | 8% (inactive) | 93% (active) | 86.2% (active) | 2% (inactive) | 85% (active) | 84.2% (active) | 17% (inactive) | 88% (active) | 86% (active) | 77% (active) | 92% (active) | 90.6% (active)
7 | Oc1cc[c]([Hg][Cl])cc1 | 99% (active) | 99% (active) | 99.5% (active) and 100% (active) | 100% (active) | 100% (active) | 99.5% (active) and 99.7% (active) | 100% (active) | 99% (active) and 100% (active) | 99.1% (active) and 100% (active) | 99% (active) | 99% (active) | 98.2% (active) and 99.5% (active) | 99% (active) and 100% (active) | 99% (active) and 100% (active) | 99.6% (active) and 99.7% (active) | 99% (active) | 99% (active) | 99.2% (active) and 99.3% (active)
8 | FC1(F)C(Cl)=[C]([Hg][C]2=C(Cl)C(F)(F)C(F)(F)C(F)(F)C2(F)F)C(F)(F)C(F)(F)C1(F)F | 45% (inactive) | 98% (active) | 98.6% (active) | 66% (inactive) | 99% (active) | 51.1% (inactive) | 58% (inactive) | 99% (active) | 99.7% (active) | 57% (inactive) | 99% (active) | 19.9% (inactive) | 69% (inactive) | 99% (active) | 75% (active) | 57% (inactive) | 99% (active) | 50.6% (inactive)
